# From paper PMC6451091, “NextPBM: a platform to study cell-specific transcription factor binding and cooperativity”
# Over roughly 3,700 sequences, “z-score” has its median near 4; the highest 2% begin near 8.4. The list comes from a sample in which the highest values are over-represented; it also holds similar and randomly drawn sequences.
# Key:
# PU.1 (IVT) [1] = target: PU.1 (IVT) (UniProt P17947 1-270); assay: protein-binding microarray (PBM); 20 mM HEPES pH 7.9, 100 mM NaCl, 1 mM DTT, 0.2 mg/mL BSA, 0.02% Triton X-100, 2% milk, 0.4 mg/mL salmon testes DNA; 1 h; temperature not stated; high values mean tight binding; settings: dsDNA, one strand shown
# Summary of the method: (§1)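 Full-length untagged PU.1 was made by coupled human in vitro transcription/translation. It was bound for 1 h to custom double-stranded DNA microarrays carrying 20-bp genomic sites and single-nucleotide variants, 10 probes per site (5 per orientation). The binding buffer was HEPES pH 7.9 with 100 mM NaCl, 2% milk and salmon testes DNA. Bound protein was detected with anti-PU.1 and then a fluorescent secondary antibody. Binding is a z-score from scanned fluorescence after linear-regression normalisation.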
# PU.1 (IVT) [2] = target: PU.1 (IVT) (UniProt P17947 1-270); assay: as above; settings: dsDNA, one strand shown; remark: listed apart in the source
# Summary of the method: as §1
Sequence,binding signal (PU.1 (IVT) [1]),binding signal (PU.1 (IVT) [2])
GCCTAGCACAAAAAAGGGAAGTGGATGCTGTGCTAGGTCTTGATTCGCTTGACGCTGCTG,7.67 z-score,
GCCTAGCACAAAAAAAGGAAGTCTGTTTTGTGCTAGGTCTTGATTCGCTTGACGCTGCTG,,6.43 z-score
GCCTAGCACAAAAAGGGGAAGTCAAATTGGTGCTAGGTCTTGATTCGCTTGACGCTGCTG,8.09 z-score,
GCCTAGCACAAAGAAGGGAAGTGACTTGCGTGCTAGGTCTTGATTCGCTTGACGCTGCTG,3.86 z-score,
GCCTAGCACAAAAAGGGGAAGTTGGGGATGTGCTAGGTCTTGATTCGCTTGACGCTGCTG,8.45 z-score,
GCCTAGCACAAAAAGGGGAAGTCAATTTTGTGCTAGGTCTTGATTCGCTTGACGCTGCTG,8.55 z-score,
GCCTAGCACAAAAAGGGGAAGTGATGGCGGTGCTAGGTCTTGATTCGCTTGACGCTGCTG,8.22 z-score,
GCCTAGCACAAAAAAGGGAAGTGAAGTACGTGCTAGGTCTTGATTCGCTTGACGCTGCTG,7.2 z-score,
GCCTAGCACAAAAAGGGGAAGTACTGCGAGTGCTAGGTCTTGATTCGCTTGACGCTGCTG,8.58 z-score,
GCCTAGCACAAAAAGGGGAAGTGACTTTCGTGCTAGGTCTTGATTCGCTTGACGCTGCTG,8.66 z-score,
GCCTAGCACAAAAAAGGGAAGTGCAAGATGTGCTAGGTCTTGATTCGCTTGACGCTGCTG,7.79 z-score,
GCCTAGCACAAAAGGAGGAAGTACTGTGAGTGCTAGGTCTTGATTCGCTTGACGCTGCTG,7.12 z-score,
GCCTAGCACTTAAACAGGAAGTGTGTAATGTGCTAGGTCTTGATTCGCTTGACGCTGCTG,5.79 z-score,
GCCTAGCACTTAAGGAGGAACTGAAACCAGTGCTAGGTCTTGATTCGCTTGACGCTGCTG,,2.65 z-score
GCCTAGCACTAAAGGAGGAACTGAAAACAGTGCTAGGTCTTGATTCGCTTGACGCTGCTG,,3.62 z-score
GCCTAGCACTAAAAGAGGAACTGAAACCAGTGCTAGGTCTTGATTCGCTTGACGCTGCTG,6.72 z-score,
GCCTAGCACCTGCAAAGGAAGTCTGGGCCGTGCTAGGTCTTGATTCGCTTGACGCTGCTG,,0.767 z-score
GCCTAGCACTGGAAGAGGAAGTTGGTTTTGTGCTAGGTCTTGATTCGCTTGACGCTGCTG,7.15 z-score,
GCCTAGCACCATTTGTAGAAGTACTGTGCGTGCTAGGTCTTGATTCGCTTGACGCTGCTG,,0.808 z-score
GCCTAGCACAAAAAGCAGAAGTGTTCTGTGTGCTAGGTCTTGATTCGCTTGACGCTGCTG,6.88 z-score,
GCCTAGCACAAAAAGGGGAAGTCTGGACTGTGCTAGGTCTTGATTCGCTTGACGCTGCTG,7.65 z-score,

Sequence,binding signal (PU.1 (IVT) [1]),binding signal (PU.1 (IVT) [2])
GCCTAGCACAAAAAGGGGAAGTGCTTTCTGTGCTAGGTCTTGATTCGCTTGACGCTGCTG,8.76 z-score,
GCCTAGCACAAAAAGGGGAAGTGTGCTGCGTGCTAGGTCTTGATTCGCTTGACGCTGCTG,8.33 z-score,
GCCTAGCACGAAAAGAGGAAGTCAAATTCGTGCTAGGTCTTGATTCGCTTGACGCTGCTG,8.31 z-score,
GCCTAGCACGGAAAGAGGAAGTCAAAAATGTGCTAGGTCTTGATTCGCTTGACGCTGCTG,7.85 z-score,
GCCTAGCACGAAAAGAGGAAGTCAGACTAGTGCTAGGTCTTGATTCGCTTGACGCTGCTG,8.15 z-score,
GCCTAGCACGAAATGAGGAAGTGAAATTGGTGCTAGGTCTTGATTCGCTTGACGCTGCTG,8.42 z-score,
GCCTAGCACGAAATGAGGAAGTGCTAGTGGTGCTAGGTCTTGATTCGCTTGACGCTGCTG,8.07 z-score,
GCCTAGCACGAAAAGAGGAAGTCGAATTAGTGCTAGGTCTTGATTCGCTTGACGCTGCTG,8.06 z-score,
GCCTAGCACGAAAAGAGGAAGTGGAATTTGTGCTAGGTCTTGATTCGCTTGACGCTGCTG,8.92 z-score,
GCCTAGCACGAAAAGAGGAAGTCAAATTTGTGCTAGGTCTTGATTCGCTTGACGCTGCTG,8.44 z-score,
GCCTAGCACAGAAAAAGGAAGTGGAATTTGTGCTAGGTCTTGATTCGCTTGACGCTGCTG,6.29 z-score,
GCCTAGCACGAAAAGAGGAAGTCAAACTTGTGCTAGGTCTTGATTCGCTTGACGCTGCTG,8.22 z-score,
GCCTAGCACGAAATGAGGAAGTGGCTGGTGTGCTAGGTCTTGATTCGCTTGACGCTGCTG,7.9 z-score,
GCCTAGCACGAAAAGAGGAAGTCAGAAATGTGCTAGGTCTTGATTCGCTTGACGCTGCTG,8.35 z-score,
GCCTAGCACAAAAAAAGGAAATGAAAGTAGTGCTAGGTCTTGATTCGCTTGACGCTGCTG,3.32 z-score,
GCCTAGCACGTCAAAAAAAGGAAAAAGCCGTGCTAGGTCTTGATTCGCTTGACGCTGCTG,,0.885 z-score
GCCTAGCACAAGAAGCGGAAGTGAAAGACGTGCTAGGTCTTGATTCGCTTGACGCTGCTG,6.8 z-score,
GCCTAGCACAGAAAAAGGAACTGGCTAGAGTGCTAGGTCTTGATTCGCTTGACGCTGCTG,,3.75 z-score
GCCTAGCACCAAAAGAGGAAGTGAGAAGCGTGCTAGGTCTTGATTCGCTTGACGCTGCTG,8.31 z-score,
GCCTAGCACGAAAACAGGAAGTGACTGTTGTGCTAGGTCTTGATTCGCTTGACGCTGCTG,8.08 z-score,
GCCTAGCACGAAATGAGGAAGTGTAAACAGTGCTAGGTCTTGATTCGCTTGACGCTGCTG,7.49 z-score,

Sequence,binding signal (PU.1 (IVT) [1]),binding signal (PU.1 (IVT) [2])
GCCTAGCACGAAGAGAGGAAGTCAAATTGGTGCTAGGTCTTGATTCGCTTGACGCTGCTG,,4.29 z-score
GCCTAGCACGAAAAGAGGAAGTCAAATTGGTGCTAGGTCTTGATTCGCTTGACGCTGCTG,8.37 z-score,
GCCTAGCACGAAGAGAGGAAGTGAAATTGGTGCTAGGTCTTGATTCGCTTGACGCTGCTG,,5.29 z-score
GCCTAGCACGAAAAAAGGAAGTCAAATTGGTGCTAGGTCTTGATTCGCTTGACGCTGCTG,,5.97 z-score
GCCTAGCACGAAAAGAGGAAATGAGAGAGGTGCTAGGTCTTGATTCGCTTGACGCTGCTG,,5.36 z-score
GCCTAGCACGAAATGAGGAAGTACCTAAAGTGCTAGGTCTTGATTCGCTTGACGCTGCTG,8.71 z-score,
GCCTAGCACGAAAAGAGGAAGTGAAATTGGTGCTAGGTCTTGATTCGCTTGACGCTGCTG,8.72 z-score,
GCCTAGCACGAAAAGAGGAAATGAAATTGGTGCTAGGTCTTGATTCGCTTGACGCTGCTG,,6.51 z-score
GCCTAGCACGAAATGAGGAAGTTGGTGCTGTGCTAGGTCTTGATTCGCTTGACGCTGCTG,8.11 z-score,
GCCTAGCACGAAATGAGGAAGTTGAGAGCGTGCTAGGTCTTGATTCGCTTGACGCTGCTG,8.36 z-score,
GCCTAGCACGAAATGAGGAAGTGATTAGGGTGCTAGGTCTTGATTCGCTTGACGCTGCTG,8.13 z-score,
GCCTAGCACGAAATAGGGAAGTGTGAGTTGTGCTAGGTCTTGATTCGCTTGACGCTGCTG,6.74 z-score,
GCCTAGCACTGAGAGGGGAAGTGGCAGCTGTGCTAGGTCTTGATTCGCTTGACGCTGCTG,,4.01 z-score
GCCTAGCACTGGAGGAGGAACTGAAATACGTGCTAGGTCTTGATTCGCTTGACGCTGCTG,2.94 z-score,
GCCTAGCACTGAAAGGGGAAGTCAGATAGGTGCTAGGTCTTGATTCGCTTGACGCTGCTG,,6.45 z-score
GCCTAGCACCAAATGAGGAACTGATGCGAGTGCTAGGTCTTGATTCGCTTGACGCTGCTG,6.15 z-score,
GCCTAGCACCAAAGGAGGAACTGAAACCAGTGCTAGGTCTTGATTCGCTTGACGCTGCTG,,3.2 z-score
GCCTAGCACTGAAAGGGGAAGTGGGTGCCGTGCTAGGTCTTGATTCGCTTGACGCTGCTG,,6.37 z-score
GCCTAGCACCGAAAGGGGAAGTGCTAAGCGTGCTAGGTCTTGATTCGCTTGACGCTGCTG,6.82 z-score,
GCCTAGCACGGAAAGAGGAAGTCAAATTGGTGCTAGGTCTTGATTCGCTTGACGCTGCTG,7.8 z-score,
GCCTAGCACGAAAAGAGGAAGTCAAACTGGTGCTAGGTCTTGATTCGCTTGACGCTGCTG,7.89 z-score,

Sequence,binding signal (PU.1 (IVT) [1]),binding signal (PU.1 (IVT) [2])
GCCTAGCACGAAAAGAGGAAGTCAATTTGGTGCTAGGTCTTGATTCGCTTGACGCTGCTG,8.54 z-score,
GCCTAGCACTACCCTTTAAAAATAGTTCAGTGCTAGGTCTTGATTCGCTTGACGCTGCTG,,0.827 z-score
GCCTAGCACAGAGAGAGGAAGTGATTACAGTGCTAGGTCTTGATTCGCTTGACGCTGCTG,4.98 z-score,
GCCTAGCACTTCAGGGGGAAGTACTGTGTGTGCTAGGTCTTGATTCGCTTGACGCTGCTG,,3.94 z-score
GCCTAGCACCACAAGAGGAAGTCCCACAAGTGCTAGGTCTTGATTCGCTTGACGCTGCTG,,3.93 z-score
GCCTAGCACTCCAGGAGGAACTACTGTGTGTGCTAGGTCTTGATTCGCTTGACGCTGCTG,2.59 z-score,
GCCTAGCACAGGAAGAGGAAGAGGAAGAAGTGCTAGGTCTTGATTCGCTTGACGCTGCTG,,4.95 z-score
GCCTAGCACAGAAAGAGGAAGTGTAAAAAGTGCTAGGTCTTGATTCGCTTGACGCTGCTG,8.57 z-score,
GCCTAGCACAGAAAGAGGAAGTGACTTGCGTGCTAGGTCTTGATTCGCTTGACGCTGCTG,8.54 z-score,
GCCTAGCACAGAGAGAGGAAGTGAAAGTAGTGCTAGGTCTTGATTCGCTTGACGCTGCTG,,4.81 z-score
GCCTAGCACACAGAGAGGAAGTAGATAAAGTGCTAGGTCTTGATTCGCTTGACGCTGCTG,,4.75 z-score
GCCTAGCACAGAGAGGGGAAGTGACTTGCGTGCTAGGTCTTGATTCGCTTGACGCTGCTG,4.95 z-score,
GCCTAGCACAGAAAGAGGAAGTAGATATTGTGCTAGGTCTTGATTCGCTTGACGCTGCTG,8.76 z-score,
GCCTAGCACAGAAAGGGGAAGTGACTTGCGTGCTAGGTCTTGATTCGCTTGACGCTGCTG,8.13 z-score,
GCCTAGCACAGAGAGAGGAAGTGAGCTCTGTGCTAGGTCTTGATTCGCTTGACGCTGCTG,,4.31 z-score
GCCTAGCACAGAAAGAGGAACTGAAAAGTGTGCTAGGTCTTGATTCGCTTGACGCTGCTG,6.62 z-score,
GCCTAGCACAGAAAGAGGAAGTCCTCTCTGTGCTAGGTCTTGATTCGCTTGACGCTGCTG,8.3 z-score,
GCCTAGCACAGAAAGAGGAAGTTGGCTCTGTGCTAGGTCTTGATTCGCTTGACGCTGCTG,8.56 z-score,
